Laboratory results taken from PubChem BioAssay (NCATS).
Inconclusive results are not listed. Where a call stands in place of a potency, no number is given. A number with no mark means an inactive call. The source made the active and inactive calls. The call rests on the fitted dose curve; in most records, active means well fitted curve in the direction sought with a large enough effect; inconclusive means small, poorly fitted or top-dose-only effect, or another doubt; inactive means no such curve, though single readings can be large; an effect the other way counts as inactive or inconclusive.

How the values were obtained:
[1] = P-glycoprotein substrates identified in KB-3-1 adenocarcinoma cell line, qHTS therapeutic library screen (AID 1346986); further: nearly all actives have a fitted effect of over 60% in size;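 further: potency is for cytotoxicity meaning loss of cell viability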
Outline: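 Cells seeded 500/well in DMEM/10% FCS; compounds pinned in dose-response; 72 h incubation; CellTiter-Glo added, 5 min, luminescence. KB-8-5-11 run ±tariquidar to test reversal of P-gp resistance.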

[2] = P-glycoprotein substrates identified in KB-8-5-11 adenocarcinoma cell line, qHTS therapeutic library screen (AID 1346987); further: nearly all actives have a fitted effect of over 65% in size
Outline: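 KB-8-5-11, a colchicine-selected P-gp-overexpressing KB-3-1 subline, was grown without colchicine for the assay. Cells were seeded at 500 cells/well, dosed in concentration-response and incubated 72 h at 37 degree C, 5% CO2. Viability was read by CellTiter-Glo luminescence.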
Potency means the concentration at half of the fitted maximal effect.

Row | Structure (SMILES) | Potency [1] | Potency [2]
1 | Cc1cc(OCc2nc(-c3ccccc3Cl)cs2)ccc1OCC(=O)O | inactive | inactive
2 | CC(=O)OCC1(O)CCC2C(COC3OC(CO)C(O)C(O)C3OC(=O)/C=C/c3ccc(O)cc3)=COC(OC(=O)CC(C)C)C21 (stereo unspecified) | inactive | inactive
3 | COC1=CC(=O)CC(C)C12Oc1cc(OC)cc(O)c1C2=O (stereo unspecified) | inactive | inactive
4 | CCOC(=O)c1cc(C#N)c(N2CCC(C(=O)NS(=O)(=O)Cc3ccccc3)CC2)nc1C | inactive | inactive
5 | C[C@@H]1O[C@@H](O[C@H]2[C@@H]3C=CO[C@@H](O[C@@H]4O[C@H](CO)[C@@H](O)[C@H](O)[C@H]4O)[C@@H]3[C@@]3(CO)O[C@@H]23)[C@H](OC(=O)/C=C/c2ccccc2)[C@H](O)[C@H]1O | inactive | inactive
6 | C=C1C[C@]23C[C@H]1CC[C@H]2[C@@]1(C)CCC[C@@]2(C)C(=O)O[C@@H]([C@@H]3O)[C@@H]12 | inactive | inactive
7 | CC1=CC(=O)CC(C)(C)[C@H]1/C=C/C(CO)O[C@@H]1O[C@H](CO)[C@@H](O)[C@H](O)[C@H]1O (stereo partly specified) | inactive | inactive
8 | CC(O)CO[C@@H]1O[C@H](CO)[C@@H](O)[C@H](O)[C@H]1O (stereo partly specified) | inactive | inactive
9 | O=C(O)CCCCCC[C@H]1C(=O)NC(=O)N1CC[C@@H](O)C1CCCCC1 | inactive | inactive
10 | C=C1CC2C(C)(CCC(=O)O)C(C(C)(C)O)CCC2(C)C2C(=O)OC(C)(C(=O)OC)C(=O)C12C (stereo unspecified) | inactive | inactive
11 | OC[C@H]1O[C@@H](Oc2cc(O)c3c(c2)O[C@@H](c2ccc(O)cc2)[C@H](O)C3)[C@H](O)[C@@H](O)[C@@H]1O | inactive | inactive
12 | C[C@@H]1O[C@@H](OC[C@H]2O[C@@H](OC(CCCCc3ccc(O)cc3)CCc3ccc(O)cc3)[C@H](O)[C@@H](O)[C@@H]2O)[C@H](O)[C@H](O)[C@H]1O (stereo partly specified) | inactive | inactive
13 | CC1(C)CCCC2(C)C1C(O)C=C(CO)C2(O)CO (stereo unspecified) | inactive | inactive
14 | COC(=O)C1=CO[C@@H](O[C@@H]2O[C@H](CO)[C@@H](O)[C@H](O)[C@H]2O)[C@H]2[C@@H]1C=C[C@@]21C=C([C@H](C)O)C(=O)O1 | inactive | inactive
15 | CO[C@H]1O[C@@H]2O[C@]3(C)CC[C@H]4[C@H](C)CC[C@@H]([C@H]1C)[C@@]24OO3 | inactive | inactive
16 | COc1nc2sc(C(=O)NC3CC3)c(N)c2c(C)c1Cl | inactive | inactive
17 | O=C(O)c1cc(-c2c(-c3ccccc3)nn3ccccc23)n[nH]c1=O | inactive | inactive
18 | CC(C)=CCC/C(C)=C/CCC1(C)Oc2c(c(O)cc3c2CN(C(CCC(=O)O)C(=O)O)C3=O)CC1O (stereo unspecified) | inactive | inactive
19 | CC(C)(O)c1ccc2c(c1)C(O)C[C@H]1[C@](C)(C(=O)O)CCC[C@]21C (stereo partly specified) | inactive | inactive
20 | C[C@H]1CC[C@@H]2N(C1)C[C@@H]1[C@H]([C@@H](O)[C@H](O)[C@]3(O)[C@H]1C[C@@]14OC5(O)[C@@H](C[C@@H](O)[C@@H]31)[C@]4(C)CC[C@@H]5O)[C@]2(C)O | inactive | inactive
21 | Cc1cc(Cl)ccc1COc1ccnn1-c1cc(C(=O)O)ccn1 | inactive | inactive
22 | CCCOc1ccc(-c2nc(OC)c3ccccc3n2)cc1 | inactive | inactive
23 | Cc1ccc(C(=O)Nc2noc3ccccc23)cc1 | inactive | inactive
24 | CC[C@@H](O)C[C@@H]1C(C)=C[C@@H]2CCCC[C@@H]2[C@@]1(C)C(=O)O | inactive | inactive
25 | CCCCNc1ncc2c(-c3ccc(CN4CCN(C)CC4)cc3)cn(C3CCC(O)CC3)c2n1 (stereo unspecified) | 517 nM (active) | 1300 nM (active)
26 | CCn1cc(NC(=S)Nc2cc(Cl)ccc2OC)c(C(N)=O)n1 | inactive | inactive
27 | CC(=O)C1=CCC2C3CCC4CC(O[C@@H]5O[C@H](CO)[C@@H](O[C@@H]6O[C@@H](C)[C@H](O)[C@@H](O)[C@H]6O)[C@H](O)[C@H]5O[C@@H]5O[C@H](CO)[C@@H](O)[C@H](O)[C@H]5O)CCC4(C)C3CCC12C (stereo partly specified) | inactive | inactive
28 | Cc1noc(=O)c2ccc(NC(=O)C(O)(CC(C)(C)c3cccc4c3OCC4)C(F)(F)F)cc12 (stereo unspecified) | inactive | inactive
